Assay results from PubChem BioAssay (NCI).
This is part of a sample that, as a whole, favours compounds with a hit. Of some 83,000 tested, about 20% had one in any assay.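 Negative percent growth values reflect cell death: -40 means 40% of the cells present at the start died, and -100 means all died.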 Calls of active or inactive are those of the source. Rule for the calls: active = growth percent below 10; inactive = the rest.

Columns and labels:
Test in all cases: NCI-60 one-dose screen, 48 h (100 = growth as untreated, 0 = no growth, -100 = all killed)
Conditions in all cases: 10 µM unless noted
SK-MEL-2 melanoma = tested on: SK-MEL-2 melanoma
EKVX NSCLC = tested on: EKVX NSCLC
SN12C renal = tested on: SN12C renal
UO-31 renal = tested on: UO-31 renal
TK-10 renal = tested on: TK-10 renal
ACHN renal = tested on: ACHN renal
CAKI-1 renal = tested on: CAKI-1 renal
A498 renal = tested on: A498 renal
CCRF-CEM leukemia = tested on: CCRF-CEM leukemia
MOLT-4 leukemia = tested on: MOLT-4 leukemia
SR leukemia = tested on: SR leukemia
RPMI-8226 leukemia = tested on: RPMI-8226 leukemia
OVCAR-8 ovarian = tested on: OVCAR-8 ovarian
OVCAR-5 ovarian = tested on: OVCAR-5 ovarian
OVCAR-4 ovarian = tested on: OVCAR-4 ovarian
SK-OV-3 ovarian = tested on: SK-OV-3 ovarian
IGROV1 ovarian = tested on: IGROV1 ovarian
OVCAR-3 ovarian = tested on: OVCAR-3 ovarian
HS 578T breast = tested on: HS 578T breast
NCI/ADR-RES ovarian = tested on: NCI/ADR-RES ovarian

Measured: growth

O=C(NN1C(=O)/C(=C/C=C/c2ccc([N+](=O)[O-])o2)SC1=S)c1ccc(Cl)cc1
active: SK-MEL-2 melanoma -90.8% | EKVX NSCLC -97.4% | SN12C renal -98.6% | UO-31 renal -100% | TK-10 renal -99% | ACHN renal -100% | CAKI-1 renal -100% | A498 renal -93.7% | CCRF-CEM leukemia -14.7% | MOLT-4 leukemia 2.15% | SR leukemia 4.16% | RPMI-8226 leukemia -23.8% | OVCAR-8 ovarian -78.2% | OVCAR-5 ovarian -97.7% | OVCAR-4 ovarian -98.9% | SK-OV-3 ovarian -99.6% | IGROV1 ovarian -92.9% | OVCAR-3 ovarian -98% | HS 578T breast -18.4% | NCI/ADR-RES ovarian -42.6%

COc1ccc(-c2nc3cc(C)ccc3n2CC(=O)N=Nc2c(O)[nH]c3ccc(Br)cc23)cc1
inactive: SK-MEL-2 melanoma 61.6% | UO-31 renal 53.5% | TK-10 renal 25.6% | ACHN renal 15.5% | CAKI-1 renal 54.6% | A498 renal 136% | CCRF-CEM leukemia 58.8% | MOLT-4 leukemia 23.3% | RPMI-8226 leukemia 42% | SK-OV-3 ovarian 35% | IGROV1 ovarian 23.9% | OVCAR-3 ovarian 14.9% | HS 578T breast 20.3%
active: EKVX NSCLC -36.5% | SN12C renal -57.8% | SR leukemia 2.47% | OVCAR-8 ovarian -61.8% | OVCAR-5 ovarian -4.99% | OVCAR-4 ovarian -18.3% | NCI/ADR-RES ovarian -22%

COc1ccc(-c2nc3cc(C)ccc3n2CC(=O)N=Nc2c(O)[nH]c3ccc(Cl)cc23)cc1
inactive: SK-MEL-2 melanoma 47.9% | UO-31 renal 41.7% | TK-10 renal 21.6% | CAKI-1 renal 33% | A498 renal 101% | CCRF-CEM leukemia 54.9% | MOLT-4 leukemia 11% | RPMI-8226 leukemia 41.8% | SK-OV-3 ovarian 13.7% | IGROV1 ovarian 18.3%
active: EKVX NSCLC -49.5% | SN12C renal -62.6% | ACHN renal 5.37% | SR leukemia -7.22% | OVCAR-8 ovarian -74.8% | OVCAR-5 ovarian 3.51% | OVCAR-4 ovarian -25.4% | OVCAR-3 ovarian -13.8% | HS 578T breast -2.87% | NCI/ADR-RES ovarian -30.8%

COc1cc(/C=C2\C(=N)N=C(SCc3nc4ccccc4[nH]3)NC2=O)ccc1O
inactive: SK-MEL-2 melanoma 105% | EKVX NSCLC 101% | SN12C renal 103% | UO-31 renal 64.2% | TK-10 renal 155% | ACHN renal 98.1% | CAKI-1 renal 86% | A498 renal 113% | CCRF-CEM leukemia 99.4% | MOLT-4 leukemia 99.2% | SR leukemia 88.5% | RPMI-8226 leukemia 85% | OVCAR-8 ovarian 101% | OVCAR-5 ovarian 109% | OVCAR-4 ovarian 96.6% | SK-OV-3 ovarian 103% | IGROV1 ovarian 106% | OVCAR-3 ovarian 103% | HS 578T breast 93.3% | NCI/ADR-RES ovarian 99%

Cc1ccc(-c2nc(Nc3ccccc3S(N)(=O)=O)c3ccccc3n2)cc1
inactive: SK-MEL-2 melanoma 102% | EKVX NSCLC 74.1% | SN12C renal 51.8% | UO-31 renal 50.4% | TK-10 renal 151% | ACHN renal 74% | CAKI-1 renal 78% | A498 renal 118% | CCRF-CEM leukemia 76.1% | MOLT-4 leukemia 78.5% | SR leukemia 46.7% | RPMI-8226 leukemia 59.7% | OVCAR-8 ovarian 55.6% | OVCAR-5 ovarian 85.3% | OVCAR-4 ovarian 74.2% | SK-OV-3 ovarian 91.4% | IGROV1 ovarian 82.3% | OVCAR-3 ovarian 97.1% | HS 578T breast 76.8% | NCI/ADR-RES ovarian 55.7%

O=C(COc1ccc(NC(=O)Nc2ccc(Cl)c(Cl)c2)cc1)N=Nc1c(O)[nH]c2ccc(Br)cc12
inactive: UO-31 renal 51.1% | ACHN renal 12.5% | NCI/ADR-RES ovarian 82.4%
active: SK-MEL-2 melanoma -71.6% | EKVX NSCLC 4.88% | SN12C renal -20.9% | TK-10 renal -0.92% | CAKI-1 renal 0.251% | A498 renal -54.9% | CCRF-CEM leukemia 9.52% | MOLT-4 leukemia -3.16% | SR leukemia 3.18% | RPMI-8226 leukemia 3.61% | OVCAR-8 ovarian -59.9% | OVCAR-5 ovarian -44.5% | OVCAR-4 ovarian -27% | SK-OV-3 ovarian -43.3% | IGROV1 ovarian -51% | OVCAR-3 ovarian -76.4% | HS 578T breast -5.94%

Cc1ccccc1[C@H]1C(C(=O)c2ccc(Cl)cc2)C2(N[C@@H]1c1ccccc1)C(=O)Nc1ccc(Br)cc12 (stereo not given in full)
inactive: EKVX NSCLC 26.4% | UO-31 renal 14.1% | TK-10 renal 41.6% | CAKI-1 renal 23% | A498 renal 44.3% | OVCAR-4 ovarian 14.6% | SK-OV-3 ovarian 33.4% | IGROV1 ovarian 13.4% | HS 578T breast 10.7%
active: SK-MEL-2 melanoma -11.2% | SN12C renal -82.1% | ACHN renal 7.11% | CCRF-CEM leukemia 5.11% | MOLT-4 leukemia -2.55% | SR leukemia -21.5% | RPMI-8226 leukemia -10.5% | OVCAR-8 ovarian 2.36% | OVCAR-5 ovarian 5.07% | OVCAR-3 ovarian -30.7% | NCI/ADR-RES ovarian -55.1%

C=C1CCC2C3(C)COC(c4cccs4)OC3CCC2(C)C1CC(Sc1ccccc1)C1=CCOC1=O (stereo not given)
active: CCRF-CEM leukemia 1.2% | NCI/ADR-RES ovarian 2.64%
inactive: SK-MEL-2 melanoma 98.2% | EKVX NSCLC 116% | SN12C renal 46.4% | UO-31 renal 58.5% | TK-10 renal 118% | ACHN renal 91.1% | CAKI-1 renal 101% | A498 renal 133% | MOLT-4 leukemia 52.9% | SR leukemia 46.1% | RPMI-8226 leukemia 16.1% | OVCAR-8 ovarian 66% | OVCAR-5 ovarian 102% | OVCAR-4 ovarian 83.6% | SK-OV-3 ovarian 131% | IGROV1 ovarian 95.5% | OVCAR-3 ovarian 86.1% | HS 578T breast 112%

Clc1cccc(N/N=C/c2c[nH]c3ccc(Br)cc23)n1
active: SN12C renal -1.39% | UO-31 renal 7.66% | CCRF-CEM leukemia -14.8% | MOLT-4 leukemia -20.1% | SR leukemia -14% | RPMI-8226 leukemia 1.81% | IGROV1 ovarian -33.2% | NCI/ADR-RES ovarian 2.49%
inactive: SK-MEL-2 melanoma 27.4% | EKVX NSCLC 33.9% | TK-10 renal 63.9% | ACHN renal 10.6% | CAKI-1 renal 11.7% | A498 renal 79.9% | OVCAR-8 ovarian 42% | OVCAR-5 ovarian 14% | OVCAR-4 ovarian 61% | SK-OV-3 ovarian 25.3% | OVCAR-3 ovarian 18.6% | HS 578T breast 32.9%

CC(C)C(C(=O)O)n1c(O)c(/C=C2/C=c3cc4c(cc3=NC2=O)OCO4)sc1=S (stereo not given)
inactive: SK-MEL-2 melanoma 104% | EKVX NSCLC 99.3% | SN12C renal 96.6% | UO-31 renal 78.2% | TK-10 renal 89.8% | ACHN renal 111% | CAKI-1 renal 93% | A498 renal 102% | CCRF-CEM leukemia 106% | MOLT-4 leukemia 104% | SR leukemia 90.5% | RPMI-8226 leukemia 109% | OVCAR-8 ovarian 105% | OVCAR-5 ovarian 110% | OVCAR-4 ovarian 108% | SK-OV-3 ovarian 129% | IGROV1 ovarian 109% | OVCAR-3 ovarian 107% | HS 578T breast 99.8% | NCI/ADR-RES ovarian 98.2%

COc1ccc(NC(=O)[C@H](CO)NC(=O)OC(C)(C)C)cc1C(=O)Nc1cccc(C2CC(=O)c3c(cc(OC)c(OC)c3OC)O2)c1 (stereo not given in full)
inactive: SK-MEL-2 melanoma 53.1% | EKVX NSCLC 81.2% | SN12C renal 49% | UO-31 renal 40.4% | TK-10 renal 103% | ACHN renal 56.2% | CAKI-1 renal 38.6% | A498 renal 105% | CCRF-CEM leukemia 23.3% | MOLT-4 leukemia 16.2% | SR leukemia 25.3% | RPMI-8226 leukemia 23% | OVCAR-8 ovarian 26.3% | OVCAR-5 ovarian 113% | OVCAR-4 ovarian 57.7% | SK-OV-3 ovarian 87.8% | IGROV1 ovarian 43.1% | OVCAR-3 ovarian 47.7% | HS 578T breast 53.6% | NCI/ADR-RES ovarian 71.6%

COc1ccc(NC(=O)[C@H](C)N)cc1C(=O)Nc1cccc(C2CC(=O)c3c(cc(OC)c(OC)c3OC)O2)c1 (stereo not given in full)
inactive: SK-MEL-2 melanoma 101% | EKVX NSCLC 97.2% | SN12C renal 93.8% | UO-31 renal 73% | TK-10 renal 102% | ACHN renal 87.1% | CAKI-1 renal 82% | A498 renal 97% | CCRF-CEM leukemia 57.4% | MOLT-4 leukemia 59.8% | SR leukemia 63.8% | RPMI-8226 leukemia 55.3% | OVCAR-8 ovarian 68.8% | OVCAR-5 ovarian 104% | OVCAR-4 ovarian 81.7% | SK-OV-3 ovarian 146% | IGROV1 ovarian 98.7% | OVCAR-3 ovarian 91.9% | HS 578T breast 95.8% | NCI/ADR-RES ovarian 86.1%

Cc1ccc(-c2nc(C#N)c(S(=O)(=O)N3CCN(S(=O)(=O)c4ccccc4)CC3)o2)cc1
inactive: SK-MEL-2 melanoma 48% | EKVX NSCLC 63.1% | TK-10 renal 81.2% | CAKI-1 renal 47% | A498 renal 123% | OVCAR-5 ovarian 19.5% | SK-OV-3 ovarian 115% | HS 578T breast 65.5%
active: SN12C renal 3.58% | UO-31 renal -67.7% | ACHN renal -36.9% | CCRF-CEM leukemia -33.6% | MOLT-4 leukemia -20.5% | SR leukemia -48.1% | RPMI-8226 leukemia -24.5% | OVCAR-8 ovarian 1.2% | OVCAR-4 ovarian -1.2% | IGROV1 ovarian -63.6% | OVCAR-3 ovarian 1.2% | NCI/ADR-RES ovarian 4.76%

O=C(c1ccccc1)C(c1c[nH]c2ccccc12)c1c[nH]c2ccccc12
active: CCRF-CEM leukemia 3.87% | SR leukemia 7.54%
inactive: SK-MEL-2 melanoma 71.9% | EKVX NSCLC 76.5% | SN12C renal 49% | UO-31 renal 45% | TK-10 renal 142% | ACHN renal 53.5% | CAKI-1 renal 31.6% | A498 renal 98.1% | MOLT-4 leukemia 16.5% | RPMI-8226 leukemia 20.6% | OVCAR-8 ovarian 64.4% | OVCAR-5 ovarian 76.6% | OVCAR-4 ovarian 51.5% | SK-OV-3 ovarian 94.2% | IGROV1 ovarian 56% | OVCAR-3 ovarian 57.9% | HS 578T breast 61% | NCI/ADR-RES ovarian 47.4%

S=C(Nc1ccccc1)Nc1ccc(OCc2nc3ccccc3[nH]2)cc1
inactive: SK-MEL-2 melanoma 24.6% | EKVX NSCLC 46.3% | SN12C renal 47.1% | UO-31 renal 30.4% | TK-10 renal 72.3% | ACHN renal 24.6% | CAKI-1 renal 18.9% | A498 renal 72.1% | CCRF-CEM leukemia 28.9% | MOLT-4 leukemia 19.8% | SR leukemia 32.5% | RPMI-8226 leukemia 39.2% | OVCAR-8 ovarian 35.8% | OVCAR-5 ovarian 66.3% | OVCAR-4 ovarian 38.9% | SK-OV-3 ovarian 86.6% | IGROV1 ovarian 56.3% | OVCAR-3 ovarian 29% | HS 578T breast 50.6% | NCI/ADR-RES ovarian 43%
